The structures appear in SMILES notation. About 83,000 compounds went through this panel and 20% of them were active in at least one assay; those are over-represented in the sample as a whole.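 Interpretation: 100, growth as untreated; towards 0, rising growth inhibition; 0, no net growth; 0 to -100, cell death. Compounds scoring below 10 were considered active.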 The source made the active and inactive calls.

The subject of this assay is HCT-15 colon. Kind of assay: NCI-60 one-dose screen, 48 h (100 = growth as untreated, 0 = no growth, -100 = all killed). The note with it: 10 µM. As to the method: Growth inhibition of the HCT-15 human tumor cell line is measured as a screen for anti-cancer activity. Cells are grown in 96 well plates and exposed to the test compound for 48 hours. Compounds are tested at a single concentration, which is 10^-5 M for most compounds. The reported endpoint is percent growth (GI% or GIPRCNT), where numbers from 0 - 100% represent growth inhibition, and numbers from -100% - 0 represent cell death. For example, a value of 40 represents 60% growth inhibition. A value of 0 means no net growth occurred over the course of the experiment. A value of -40 indicates 40% of cells at the beginning of the experiment died by the end of the experiment. A value of -100 means all cells are dead at the end of the experiment.
NCI-60 Human Tumor Cell Lines Screen was performed using the standard one-dose NCI protocol, which is described in more detail at https://dtp.cancer.gov/discovery_development/nci-60/default.htm.
Compounds with GIPRCNT values below 10 were considered active. Activity score was based on GIPRCNT using the following formula: […]
Score is 0 for GIPRCNT values of 100 or above, 50 for GIPRCNT values of 0, and 100 for GIPRCNT values of -100.
For `COc1cc(-c2nc3ccc(C)cc3[nH]2)ccc1OCc1nnc(-c2ccc(CC(C)C)cc2)o1`, the growth is 73.8% (inactive).

As to `COc1ccc(OC)c([N+](=O)[O-])c1C=O`, the growth is 104% (inactive).

Turning to `Fc1cc(-c2ncc(-c3cc(F)c(F)c(F)c3)c(NC3CCCCCC3)n2)cc(F)c1F`, the growth was 97% (inactive).

`COc1ccc2nc(C)cc(Nc3ccc(Cl)cc3)c2c1`: the growth is 99.1% (inactive).

With `O=C(O)CCCCSCCCCC(=O)O`, the growth is 106% (inactive).

For the compound `COc1ccc(-c2nnc(COc3ccc(NC(=O)Nc4cccc(C(F)(F)F)c4)cc3F)o2)cc1`, the growth was 46.1% (inactive).

Regarding `COc1ccc(-c2cn[nH]c2-c2cc(OC)c(OC)c(OC)c2)cc1`, the growth was 10.8% (inactive).

For the compound `COc1cc(/C=C/C(=O)c2cc(-c3ccc(F)cc3)ccc2O)cc(OC)c1OC`, the growth is 84.2% (inactive).

Turning to `O=S(=O)(NC1c2ccccc2Oc2ccccc21)c1cc(Cl)ccc1Cl`, the growth was 93.7% (inactive).

In the case of `Cc1nnc2c3nnc(-c4ccc(Cl)cc4)n3c3ccccc3n12`, the growth is 97.4% (inactive).

For `O=C(COc1ccc(Cl)cc1Cl)Oc1coc(CSc2nc3ccccc3s2)cc1=O`, the growth is 103% (inactive).

For the compound `N/C(=N\O)c1cn(C2OC(CO)C(O)C2O)c2ncnc(N)c12` (stereo not given), the growth is 7.46% (active).

On to `CC(=O)N(O)c1ccc(/C=C/c2ccccc2)cc1`, for which the growth is 62.7% (inactive).

Consider `Cc1ncc([N+](=O)[O-])n1CCOc1ccc(C(=O)/C=C/c2ccc(C(F)(F)F)cc2)cc1`, for which the growth is 38.1% (inactive).

Regarding `Cc1ccc2oc(=O)cc(/C(=C3/C=CC=N3)c3ccc[nH]3)c2c1`, the growth is 5.43% (active).

As to `COc1cc2nc(Sc3sc(N)nc3C)n(-c3ccc(Oc4ccccc4)cc3)c(=O)c2cc1OC`, the growth is 79.9% (inactive).

As to `Nc1ccccc1NC(=O)CCCCCCC(=O)Nc1ccc2c(c1)/C(=C/c1ccc[nH]1)C(=O)N2`, the growth was 89.8% (inactive).

As to `C=CCNC(=S)NN`, the growth was 90.7% (inactive).

`Nc1ccc(Sc2ccc3c4c2cccc4c(=O)n2c4ccccc4nc32)cc1`: the growth is 40.5% (inactive).

As for `CNC(=S)Sc1ccc([N+](=O)[O-])cc1[N+](=O)[O-]`, the growth is 36.8% (inactive).

In the case of `COc1ccc(/C=C2\SC(=S)N(CCCN3CCOCC3)C2=O)c(OC)c1`, the growth was 91.9% (inactive).

On to `COc1cccc(C(=O)NNc2nc(N3CCN(C4CCCCC4)CC3)nc(N3CCN(C(c4ccccc4)c4ccccc4)CC3)n2)c1`, for which the growth was 25.4% (inactive).

Consider `COc1ccc(Nc2ccnc(N3CCN(c4ccnc5cc(Cl)ccc45)CC3)n2)cc1`, for which the growth is 7.35% (active).

On to `CC(=O)c1c(O)cc2c3c1OC(C)(C)C1CCC(C)(CC31)O2` (stereo not given), for which the growth is 97.5% (inactive).

In the case of `Oc1ccc(/C=N\Nc2ccccn2)c(O)c1`, the growth is 32.7% (inactive).

Take `N#CCC1CCCC1`: the growth was 99.7% (inactive).

For `CC(=O)Nc1ccc(Sc2ccc(NC(C)=O)cc2)cc1`, the growth was 98.9% (inactive).

Turning to `O=C(CCc1ccccc1)N1CCN(C(=O)CCc2ccccc2)CC1`, the growth is 108% (inactive).

In the case of `CCOc1nc(-c2ccccc2)cc2c(O)c(C(=O)N/N=C/c3ccc(OC)cc3)[nH]c(=O)c12`, the growth is 110% (inactive).

On to `COc1ccc(NC(=O)CCn2cnc3c(cc(-c4ccccc4)n3-c3ccccc3)c2=O)cc1`, for which the growth is 98.6% (inactive).

As to `COc1ccc(-c2nsc3c2NC(=O)CC3c2cccc(Cl)c2)cc1` (stereo not given), the growth was 27.7% (inactive).

With `c1ccc(CC(NCCNC(Cc2ccccc2)c2ccccc2)c2ccccc2)cc1` (stereo not given), the growth was 15.5% (inactive).

For `CCOC(=O)[C@@H]1[C@H](c2ccccc2)[C@H]([N+](=O)[O-])[C@H](c2cn(-c3ccccc3)nc2C)N1Cc1ccccc1`, the growth was 43% (inactive).

For `COc1c(-c2c3sc(=O)[nH]c3nc3c2c(=O)[nH]n3C(C)C)cc2c(c1OC)OCO2`, the growth was 99.6% (inactive).

In the case of `Cc1ccc2c(c1)-c1cc(C)nn1-c1ccc(C#N)cc1O2`, the growth was 38.7% (inactive).

For the compound `COc1cc(Cl)cc(-c2nn(-c3cccc(NC(=O)Nc4cccc(C(F)(F)F)c4)c3)cc2-c2ccncc2)c1`, the growth is 7.83% (active).

As to `COc1ccccc1Cn1cc2c(c1-c1ccccc1)CCc1cnoc1-2`, the growth was 36% (inactive).

As to `COc1ccc(Cn2cc3c(c2-c2ccccc2)CC(C)(C)c2cnoc2-3)cc1`, the growth is 34.8% (inactive).

With `O=c1ccc2nc(-c3ccccc3)nn(-c3ccccc3)c-2c1`, the growth was -75.9% (active).

Consider `C[n+]1c(/C=C/c2c[nH]c3ccccc23)ccc2ccccc21`, for which the growth is 90.7% (inactive).

Source of the values: PubChem BioAssay (NCI).
